Potency and affinity values are given separately. Activity calls are given as the source filed them.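 The calls were made as follows: active = signal-lowering compounds whose fitted half-maximal concentration is at or below twice the top tested dose in every run; inconclusive = runs disagree, flat 30 to 70% inhibition, or poor curve fit; inactive = the rest.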
target: Protein S100-A4 (Homo sapiens) (UniProt P26447); assay: S100A4-myosin IIA binding inhibitor potency, dose response, biochemical, fluorescence polarization, cherry-picked hits (AID 687001); conditions: FP, S100A4/TAMRA-myosin IIA peptide binding; series mostly up to 11 µM
Sequence (P26447 whole entry, looked up): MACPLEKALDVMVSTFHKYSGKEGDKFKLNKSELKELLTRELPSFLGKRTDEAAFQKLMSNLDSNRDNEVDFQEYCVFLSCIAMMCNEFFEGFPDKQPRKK

outcome, inactive:
CCCCn1cnc2c(SCc3ccc(Cl)cc3)nc(N)nc21
O=C(C[C@H]1CC[C@@H]2[C@H](COC[C@@H](O)CN2C(=O)Nc2ccc(F)cc2)O1)NCCc1ccccc1
COc1ccc(C(C)(O)c2nc(-c3cccs3)cs2)cc1 (stereo not drawn)
CC1CCN(C(=O)CSc2n[nH]c(-c3cccs3)n2)CC1
C(=Cc1nc2ccccc2o1)c1ccc2c(c1)OCO2
Cc1[nH][nH]c(=O)c1C(c1cc(Br)ccc1O)c1c(C)[nH][nH]c1=O
O=C1C2C3C=CC(C2C(=O)N1CCO)C1C(=O)N(CCO)C(=O)C31 (stereo not drawn)
COc1ccc(-c2cc(C(=O)NCc3ccco3)c3ccccc3n2)c(OC)c1
CCN(CC(=O)Nc1c(F)cccc1F)C(=O)c1ccc(OC)c(S(=O)(=O)NC2CCCC2)c1
CCn1c(=O)c2ccccc2n2c(SCC(N)=O)nnc12
C[C@@H](NC(=O)C[C@H]1C=C[C@@H](NC(=O)C2CCC2)[C@H](CO)O1)c1ccccc1
O=C(Nc1cc(Cl)ccc1O)C1CC(c2c(F)cccc2Cl)=NO1 (stereo not drawn)
O=C1CN(Cc2ccc(F)cc2)C[C@@H]2[C@@H](c3ccc(-c4ccccc4F)cc3)[C@H](CO)N12
COCC(=O)N1[C@H](CO)[C@@H](c2ccccc2)C12CN(C(=O)Cc1ccccn1)C2
CC(=O)N1CC(C)Oc2ccc(S(=O)(=O)NC(CC(=O)O)c3ccccc3)cc21 (stereo not drawn)
O=C(O)COCC(=O)Nc1ccc(-n2nc(C(F)(F)F)cc2-c2cccs2)cc1
O=C(Nc1ccc(S(=O)(=O)N2CCCCC2)cc1)C1CC(=O)N(Cc2ccccc2)C1 (stereo not drawn)
O=C(CSc1ccc(Cl)cc1)NC1CC1
C[C@@H]1CN([C@@H](C)CO)C(=O)CCCn2cc(nn2)CO[C@H]1CN(C)S(=O)(=O)c1ccc(Oc2ccccc2)cc1
N/C(=N\OC(=O)CCn1cccc(C(F)(F)F)c1=O)c1ccc(OC(F)(F)F)cc1
COCCCNC(=O)C[C@@H]1C[C@@]2(C(=O)OC)CCCCC=C2N(Cc2ccc3c(c2)OCO3)C1=O
COc1cc(S(=O)(=O)N2CCOCC2)cc(C(=O)c2nccn2C)c1OC
CN(C)CC(=O)N[C@H]1CC[C@@H](CC(=O)NCc2ccc(Cl)cc2)O[C@@H]1CO
COc1cc(S(=O)(=O)NCc2ccccn2)ccc1Cl
O=C1NC[C@H](c2ccccc2)OC(=O)[C@H](Cc2ccc(F)cc2)C/C=C\C[C@H]1CC(=O)N(CCO)Cc1ccccc1
CO[C@H]1CN(C)C(=O)c2ccc(NC(=O)c3ccccc3F)cc2OC[C@H](C)NC[C@@H]1C
COc1ccc(Cl)cc1-c1cc(C(=O)N[C@H](C)c2ccccc2)[nH]n1
Cc1cc(/C(N)=N/OC(=O)Nc2ccccc2)no1
Cc1cccc(C)c1NC(=O)C1(C)CCC(=O)N1CCOc1ccccc1 (stereo not drawn)
Cc1cc(C)c(NC(=O)CNC(=O)COC(=O)/C=C/c2cccs2)c(C)c1
O=C(CN1C(=O)CCS(=O)(=O)c2ccccc21)Nc1ccc(F)cc1
CO[C@@H]1CN(C)C(=O)c2cc(NC(C)=O)ccc2OC[C@H](C)N(Cc2cncnc2)C[C@H]1C
COc1ccc(-c2coc(CCC(=O)N3CCN(c4cc(C)ccc4C)CC3)n2)cc1
COc1cc2c3nnc(-c4ccc(F)cc4)c-3cn(Cc3ccc(C)cc3)c2cc1OC
CSc1cccc(NS(=O)(=O)c2ccc(-c3coc(C)n3)cc2)c1
CCCN1CCN(CCCNC(=O)C(CC)n2nc(C)c3sc4ccccc4c3c2=O)CC1 (stereo not drawn)
Cc1onc(-c2ccccc2Cl)c1C(=O)N1CCCC1
COc1ccccc1NC(=O)N[C@H]1CC[C@H](CCNS(=O)(=O)c2ccc(Cl)cc2)O[C@H]1CO
